Screening results from PubChem.
Cy5 interf NS3h = Cy5 fluorescence interference, HCV helicase counter-screen | Cy5-dT15 DNA with NS3h; actives lie on both sides; signal over control mean, under 1 quenches | fluorescence interference ratio at 100 µM | 16,000 tested, 6% active;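 active means compound fluorescence over control fluorescence at most 0.8, a quencher, or at least a set upper limit, an enhancer; inactive means ratio between 0.8 and the set upper limit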
NS3h inh CB = hepatitis C NS3 helicase inhibition, primary screen | NS3h Cy5-dT15 DNA binding, fluorescence polarization | inhibition, % at 100 µM | 16,000 tested, 1.6% active;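 active means inhibition above the average over every tested compound plus 3 SD, cut at about 40% in these data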
NS3h confirm = hepatitis C NS3 helicase inhibition, confirmation. shares compounds with NS3h inh CB. NS3h binding to Cy5-dT15 DNA, fluorescence polarization. inhibition, % at 100 µM. 240 tested, 20% active. AID 720485;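 active means percent inhibition of 50% or more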
SSB FP counter = disrupts E. coli SSB binding to DNA in counter-screen; shares compounds with NS3h inh CB; E. coli SSB binding Cy5-dT15, fluorescence polarization; inhibition, % at 100 µM; 240 tested, 40% active; AID 720486;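 active means inhibition of at least 50%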;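 further: displacers lower Cy5 polarization so higher inhibition means more SSB displaced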
Target sequence (P0AGE0 whole entry, looked up): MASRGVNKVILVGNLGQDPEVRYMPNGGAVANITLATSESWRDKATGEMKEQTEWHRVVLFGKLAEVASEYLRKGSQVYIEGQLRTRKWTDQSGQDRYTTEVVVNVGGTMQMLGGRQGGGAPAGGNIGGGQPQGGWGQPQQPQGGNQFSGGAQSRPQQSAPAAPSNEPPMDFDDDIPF
Cy5 SSB interf = counter-screen for HCV NS3 helicase inhibitors: fluorescence interference; shares compounds with NS3h inh CB; Cy5-dT15/E. coli SSB fluorescence interference; actives lie on both sides; fluorescence interference ratio at 100 µM; 240 tested, 8% active; AID 720487;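 active means fluorescence interference ratio at or above 1.2, signal boosting, or at or below 0.8, signal quenching; inactive means ratio between 0.8 and 1.2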;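 further: ratio of compound well signal to mean negative control signal so 1 means no effect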
Cy5 interf conf = confirmation counter-screen for HCV NS3 helicase inhibitors: fluorescence interference. shares compounds with NS3h inh CB. Cy5-dT15 DNA/NS3h fluorescence interference counterscreen. fluorescence interference ratio at 100 µM, hits read low. 240 tested, 44% active. AID 720489;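 active means fluorescence interference ratio at or below 0.8 quencher or at or above a set limitenhancer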;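 further: ratio of compound fluorescence to mean of negative controls so 1 means no interference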
Numbers without * were called inactive; . = not tested or not shown. Compounds with a hit are over-represented: about 6.8% of the library has one in this group of screens.

SMILES	Cy5 interf NS3h	NS3h inh CB	NS3h confirm	SSB FP counter	Cy5 SSB interf	Cy5 interf conf
CC(=O)c1ccc(NC(=O)c2ccc(OCC(C)C)cc2)cc1	1.1	3	.	.	.	.
O=C(CSc1nc2ccc([N+](=O)[O-])cc2[nH]1)c1ccc2ccccc2c1	0.87	1	.	.	.	.
CC1CCCCN1CC#CC(O)(c1ccccc1)c1ccccc1 (configuration not stated)	1	5	.	.	.	.
COc1ccccc1N1C(=O)NC(=O)/C(=C\c2ccc(O)c(O)c2)C1=O	0.97	44*	8	20	0.93	1
CC(C)N(Cc1ccccc1)C(=O)CCCOc1ccc(Cl)cc1Cl	1	9	.	.	.	.
Cc1onc(-c2ccccc2Cl)c1C(=O)N1CCN(c2ccc([N+](=O)[O-])cc2Cl)CC1C (configuration not stated)	0.94	11	.	.	.	.
O=C(O)C1Nc2c(Cl)cc(Cl)cc2C2C=CCC12 (configuration not stated)	0.87	97*	57*	104*	0.9	0.75*
O=C(/C=C/c1ccccc1)NC(=S)Nc1cc([N+](=O)[O-])cc(Cl)c1O	0.91	16	.	.	.	.
CCOC(=O)C1=C(C)N=c2s/c(=C/c3ccccn3)c(=O)n2C1c1ccccc1Cl (configuration not stated)	0.95	28	.	.	.	.
O=C(Nc1ccc(Cl)c(Cl)c1)C1CC(=O)N(c2cccc([N+](=O)[O-])c2)C1 (configuration not stated)	1.1	39	0	14	0.97	0.94
COc1ccccc1OCC(=O)NC(C)C(=O)O (configuration not stated)	1	-6	.	.	.	.
Cc1cccc(N2C(=O)NC(=O)/C(=C\c3ccc(O)c(Cl)c3)C2=O)c1	1	65*	18	28	0.96	0.96
CCN(C)c1ccc(C=C2C(=O)NC(=O)NC2=O)cc1	1.9*	92*	111*	95*	1.5*	2.2*
COc1cccc(/C=C2/SC(N)=NC2=O)c1	1.3*	53*	-8	3	0.97	1
CN1C(=O)NC(=O)/C(=C\c2ccc(Cl)cc2Cl)C1=O	0.94	74*	12	9	1	1
O=C1NN(c2ccccc2)C(=O)/C1=C/c1ccc(-c2ccc(F)cc2)o1	0.99	7	.	.	.	.
COc1ccc(C(=O)n2cnc3cc(C)c(C)cc32)cc1[N+](=O)[O-]	1	6	.	.	.	.
Cc1cc(C=C2C(=O)N(C)C(=O)N(C)C2=O)c(C)n1C	1.1	-10	.	.	.	.
CCOC(=O)C1=C(C)NC(=O)NC1c1ccc(OC)cc1OC (configuration not stated)	0.96	1	.	.	.	.
Cc1ccccc1N1C(=O)NC(=O)/C(=C\c2ccc(OCc3cccc(C(=O)O)c3)cc2)C1=O	1.1	42*	21	68*	0.91	0.8*
O=C(COC(=O)c1ccc(N2C(=O)c3ccccc3C2=O)cc1)COC(=O)c1ccc(N2C(=O)c3ccccc3C2=O)cc1	0.93	4	.	.	.	.
CCC(c1ccccc1)c1nnc(NC(=O)Nc2cccc(Cl)c2)s1 (configuration not stated)	1.2*	47*	4	9	1	0.74*
COc1cc([N+](=O)[O-])cc2c1N=C(c1ccc(Br)cc1)NO2	0.97	2	.	.	.	.
O=C1NC(=O)N(c2ccccc2Cl)C(=O)/C1=C\C=C\c1ccco1	1.2*	62*	51*	96*	1.2*	0.93
CCCCCc1ccc(-c2ccc(-c3ncc([N+](=O)[O-])cn3)cc2)cc1	0.96	15	.	.	.	.
SMILES	Cy5 interf NS3h	NS3h inh CB	NS3h confirm	SSB FP counter	Cy5 SSB interf	Cy5 interf conf
CC(=O)Oc1cccc(N2C(=O)c3ccc(C(=O)c4ccc5c(c4)C(=O)N(c4cccc(OC(C)=O)c4)C5=O)cc3C2=O)c1	0.99	41*	2	11	0.98	0.91
O=C(CCN1C(=O)/C(=C/c2ccc(F)cc2)SC1=S)Nc1ncc(Cc2ccc(Cl)cc2)s1	0.94	46*	4	10	0.96	1
O=C(Nc1ccc(Cl)c(Cl)c1)c1nn2c(c1Br)NC(c1cccs1)CC2C(F)(F)F (configuration not stated)	1	12	.	.	.	.
Cc1cccc(NC(=O)Nc2ccc(-c3nc4ccccc4s3)cc2)c1	1.1	-6	.	.	.	.
COCCCN1C(=O)/C(=C/c2ccc(O)c(OC)c2)SC1=S	1	18	.	.	.	.
COc1cccc(OCCOc2c(Cl)cc(/C=C3/SC(=S)NC3=O)cc2OC)c1	0.97	70*	45	47	0.97	0.79*
COc1cc(/C=C2\C(=O)NC(=O)N(c3ccc(Cl)cc3)C2=O)cc(I)c1OC	1.1	10	.	.	.	.
COc1ccccc1N1CCN(C(=O)c2c(Cl)cccc2Cl)CC1	1	2	.	.	.	.
COc1ccccc1N1C(=O)NC(=O)/C(=C\c2ccc(Br)cc2)C1=O	0.92	19	.	.	.	.
C=CCN1C(=O)NC(=O)/C(=C\c2ccccc2OCc2ccc([N+](=O)[O-])cc2)C1=O	0.49*	58*	27	26	0.97	0.66*
C=CCN1C(=O)/C(=C\c2ccccc2OCc2ccc(Cl)cc2)SC1=S	0.99	16	.	.	.	.
Cc1cccc(C2=N/C(=C/c3ccc([N+](=O)[O-])cc3)C(=O)N2c2ccc(O)cc2)c1	0.97	15	.	.	.	.
O=C(Nc1ccc(Cl)c(Cl)c1)c1ccc2c(c1)OCCO2	1.1	39	41	47	0.95	0.86
N#Cc1c(N)c(C#N)c(-c2ccco2)c2c1CCCC2	0.96	32	17	21	0.98	0.92
CCC(=O)Nc1nc(C)c(-c2csc(Nc3ccc(N(C)C)cc3)n2)s1	0.88	13	.	.	.	.
O=c1oc(-c2ccc(Cl)cc2Cl)nc2ccccc12	1.2	7	.	.	.	.
CC(=O)COc1ccc2c(oc(=O)c3ccccc32)c1C	1	30	9	4	0.97	0.71*
COc1ccc(C(=O)NCCNc2ccc([N+](=O)[O-])cc2)cc1OC	1.1	40	13	8	0.94	0.72*
Cc1cc(C)cc(N2C(=O)NC(=O)/C(=C\c3ccc(I)o3)C2=O)c1	1.1	46*	39	92*	1	1
Cc1ccccc1OCCn1cc(/C=C2/SC(=S)N(C)C2=O)c2ccccc21	0.97	1	.	.	.	.
Cc1ccc(S(=O)(=O)N2CCN(S(=O)(=O)c3ccc(C)cc3)C2c2ccc(N(C)C)cc2)cc1	0.94	14	.	.	.	.
O=C1NC(=S)S/C1=C\c1ccc(-c2ccccc2C(=O)O)o1	0.87	62*	53*	110*	0.79*	0.91
NS(=O)(=O)c1ccc(NC(=S)NC(=O)c2ccccc2)cc1	1	50*	37	83*	1	1
COc1cccc(C(=O)Nc2ccc3oc(-c4ccc(F)cc4Cl)nc3c2)c1	1.1	-16	.	.	.	.
COC(=O)C1=C(C)NC2=C(C(=O)c3ccccc32)C1c1ccc(OCc2ccc([N+](=O)[O-])cc2)c(Cl)c1 (configuration not stated)	1	-6	.	.	.	.
O=C(c1ccccc1)c1ccc(N2CCCCC2)cc1	0.92	4	.	.	.	.
CCOc1ccc(/C=N/NC(=O)c2cncc(Br)c2)cc1	0.8*	58*	2	5	0.96	0.95
COc1ccc2occ(C(=O)c3ccc(N)cc3)c2c1	1.1	40	7	19	0.87	0.85
CN(C)c1ccc(/C=C(\NC(=O)c2ccccc2)C(=O)N/N=C\c2cc(O)ccc2[N+](=O)[O-])cc1	0.65*	45*	25	76*	0.79*	0.73*
